Test results: PubChem BioAssay AID1259421 (Broad Institute, 2018)
Values joined by “and” are separate entries in the source; they are usually repeats but may differ in a detail not shown here. Identical values can stand only once. Out of some 6,400 compounds screened, about 610 (9.5%) were called active. No stated cut-off is given here; in the data, active means activity change below about -70%; inconclusive means no clear call, values can overlap the other calls; inactive means above that. For the sample, actives were picked, then their nearest neighbours and some compounds at random. Some structures have more than one record in an assay (separate samples or runs), and their calls can disagree.

Assay: Toxoplasma gondii ME49Luc growth in HeLa cells, luciferase, no IFN-y, primary screen (AID 1259421)
Conditions: T. gondii ME49Luc in HeLa, 72 h, stronger effect = lower value, concentration not given here

Q: Which activity change, negative = inhibition does the source give for `COc1cc(C(=O)NC2CCCNC2)cc(OC)c1OC` (centres undefined) here?
A: 25.6% (inactive)

Q: For `NC(CC(F)C(=O)O)C(=O)O` (centres undefined), which activity change, negative = inhibition is on record?
A: 4.86% (inactive)

Q: With `C[C@@H](NC(=O)c1ncnc(N)c1Cl)c1ncc(C(=O)Nc2cc(C(F)(F)F)c(Cl)cn2)s1` as the compound, how does the activity change, negative = inhibition read?
A: 10.6% (inactive)

Q: With `NC(=O)CCCCn1ccc(NC(N)=NCC(F)(F)F)n1` as the compound, how does the activity change, negative = inhibition read?
A: 4.57% (inactive) and 3.01% (inactive)

Q: Which activity change, negative = inhibition does the source give for `CN(C)CCOc1ccc(/C(=C(/CCCl)c2ccccc2)c2ccccc2)cc1` here?
A: -77.6% (active) and -84.8% (active)

Q: Which activity change, negative = inhibition does the source give for `CO/N=C(/C(=O)N[C@@H]1C(=O)N2C(C(=O)O)=C(C[n+]3cccc4c3CCC4)CS[C@H]12)c1csc(N)n1` here?
A: 14.5% (inactive)

Q: With `NC(=O)c1ccc(I)c([N+](=O)[O-])c1` as the compound, how does the activity change, negative = inhibition read?
A: 13.7% (inactive)

Q: Which activity change, negative = inhibition does the source give for `C[C@]12CCC3c4ccc(O)cc4CCC3C1CC[C@@H]2OC(=O)CCC1CCCC1` (some centres undefined) here?
A: -65.2% (inactive) and 3.38% (inactive)

Q: With `COC1CC2CCC(C)C(O)(O2)C(=O)C(=O)N2CCCCC2C(=O)OC(C(C)CC2CCC(O)C(OC)C2)CC(=O)C(C)/C=C(\C)C(O)C(OC)C(=O)C(C)CC(C)/C=C/C=C/C=C/1C` (centres undefined) as the compound, how does the activity change, negative = inhibition read?
A: 5.34% (inactive) and -8.87% (inactive)

Q: With `CCc1nc(C)ccc1O` as the compound, how does the activity change, negative = inhibition read?
A: -11.9% (inactive)

Q: For `NCC(=O)CCC(=O)OCc1ccccc1`, which activity change, negative = inhibition is on record?
A: 16.4% (inactive)

Q: With `N[C@@H]1CN(c2c(F)cc3c(=O)c(C(=O)O)cn([C@@H]4C[C@@H]4F)c3c2Cl)CC12CC2` as the compound, how does the activity change, negative = inhibition read?
A: -6.27% (inactive)

Q: Which activity change, negative = inhibition does the source give for `CC/C=C\C/C=C\C/C=C\CCCCCCCC(=O)O` here?
A: 11.4% (inactive)

Q: For `COc1ccc(C2(O)CCC(N3CC[C@@H](NC(=O)CNC(=O)c4cccc(C(F)(F)F)c4)C3)CC2)cn1` (some centres undefined), which activity change, negative = inhibition is on record?
A: 4.89% (inactive)

Q: With `Cn1cc(C(F)(F)F)nc1-c1ccc(OCC(O)CNCCOc2ccc(O)c(C(N)=O)c2)cc1` (centres undefined) as the compound, how does the activity change, negative = inhibition read?
A: 1.01% (inactive)

Q: With `C=C1C(=O)[C@]23[C@H](O)[C@H]1CC[C@@H]2[C@@]12CO[C@]3(O)C[C@@H]1C(C)(C)CC[C@@H]2O` as the compound, how does the activity change, negative = inhibition read?
A: -77.5% (active) and 3.05% (inactive)

Q: Which activity change, negative = inhibition does the source give for `OC[C@@H](O)C(O)[C@@H](O)CO` (some centres undefined) here?
A: 8.06% (inactive)

Q: With `COC1C(O)[C@@H](O)C(O)C(O)[C@H]1O` (some centres undefined) as the compound, how does the activity change, negative = inhibition read?
A: 4.8% (inactive)

Q: For `CC(=O)OCC(=O)[C@@]1(OC(C)=O)[C@@H](C)CC2C3C[C@H](F)C4=CC(=O)C=C[C@]4(C)[C@@]3(F)[C@@H](O)C[C@@]21C` (some centres undefined), which activity change, negative = inhibition is on record?
A: -5.04% (inactive) and -3.76% (inactive)

Q: Which activity change, negative = inhibition does the source give for `C=C1C[C@]23C[C@@]1(O)CC[C@H]2[C@@]12C=C[C@H](O)[C@@](C)(C(=O)O1)[C@H]2[C@@H]3C(=O)O` here?
A: 13.1% (inactive)

Q: With `COc1cc([C@@H]2c3cc4c(cc3[C@H](O)[C@H]3COC(=O)[C@@H]23)OCO4)cc(OC)c1OC` as the compound, how does the activity change, negative = inhibition read?
A: -71% (active)

Q: With `NC(N)=NCCN1CCCCCCC1` as the compound, how does the activity change, negative = inhibition read?
A: 8.88% (inactive)

Q: With `CN(C)c1ccc(O)c2c1C[C@H]1C[C@H]3[C@H](N(C)C)C(=O)C(C(N)=O)C(=O)[C@@]3(O)C(=O)C1C2=O` (some centres undefined) as the compound, how does the activity change, negative = inhibition read?
A: -2.37% (inactive) and -2.12% (inactive)

Q: Which activity change, negative = inhibition does the source give for `CCCCCS(=O)(=O)CCCCCCCCCCn1c(-c2ccc(O)cc2)c(C)c2cc(O)ccc21` here?
A: -63.6% (inactive) and -77.2% (active)

Q: With `CC12CCC3C(CCC4CC(O)CCC43C)C1CC=C2c1ccccc1` (centres undefined) as the compound, how does the activity change, negative = inhibition read?
A: 6.05% (inactive)

Q: Which activity change, negative = inhibition does the source give for `CCCCC(C=O)NC(=O)C(CC(C)C)NC(=O)OCc1ccccc1` (centres undefined) here?
A: 10.2% (inactive)

Q: For `CC1COC2(CCN(c3nc(=O)c4cc(C(F)(F)F)cc([N+](=O)[O-])c4s3)CC2)O1` (centres undefined), which activity change, negative = inhibition is on record?
A: 301% (inactive)

Q: Which activity change, negative = inhibition does the source give for `c1ccc(-c2cc3ccccc3[nH]2)cc1` here?
A: 106% (inactive)

Q: Which activity change, negative = inhibition does the source give for `CCOC(=O)N1CSCC1C(=O)O` (centres undefined) here?
A: 0.0863% (inactive)

Q: For `Cc1nnc(-c2ccc3occ(-c4ccc(S(C)=O)cc4)c3c2)o1` (centres undefined), which activity change, negative = inhibition is on record?
A: 1.22% (inactive)

Q: For `CC[C@]1(O)CC2CN(CCc3c([nH]c4ccccc34)[C@@](C(=O)OC)(c3cc4c(cc3OC)N(C)[C@H]3[C@@](O)(C(=O)OC)[C@H](OC(C)=O)[C@]5(CC)C=CCN6CC[C@]43[C@@H]65)C2)C1` (some centres undefined), which activity change, negative = inhibition is on record?
A: -90.8% (active)

Q: For `C[C@]12CC[C@@H]3c4ccc(O)cc4C[C@@H](CCCCCCCCCS(=O)CCCC(F)(F)C(F)(F)F)[C@H]3[C@@H]1CC[C@@H]2O` (some centres undefined), which activity change, negative = inhibition is on record?
A: -83.4% (active)

Q: Which activity change, negative = inhibition does the source give for `CN1Cc2c(C(=O)OC(C)(C)C)ncn2-c2ccsc2C1=O` here?
A: 4.12% (inactive) and 13% (inactive)

Q: For `CN1CCN(c2ccc3nc(-c4c(N)c5c(F)cccc5[nH]c4=O)[nH]c3c2)CC1`, which activity change, negative = inhibition is on record?
A: -36.1% (inactive) and -79.7% (active)

Q: With `COc1ccc(N2CCOCC2)c2sc(NC(=O)N3CCC(C)(O)CC3)nc12` as the compound, how does the activity change, negative = inhibition read?
A: 12.2% (inactive)

Q: For `CC(=O)[C@H]1CCC2C3CC=C4C[C@@H](OC(=O)CCC(=O)O)CC[C@]4(C)C3CC[C@@]21C` (some centres undefined), which activity change, negative = inhibition is on record?
A: 4.41% (inactive) and 6.51% (inactive)

Q: Which activity change, negative = inhibition does the source give for `CCc1cc(Cl)c(OC)c(C(=O)NCC2CCCN2CC)c1O` (centres undefined) here?
A: 0.175% (inactive)

Q: Which activity change, negative = inhibition does the source give for `O=C(Nc1cccc2c(=O)cc(-c3nn[nH]n3)oc12)c1ccc(OCCCCc2ccccc2)cc1` here?
A: 3.35% (inactive) and 13.6% (inactive)

Q: For `S=P(N1CC1)(N1CC1)N1CC1`, which activity change, negative = inhibition is on record?
A: 7.66% (inactive)

Q: With `C(=N\NC1=NCCN1)/c1c2ccccc2c(/C=N/NC2=NCCN2)c2ccccc12` as the compound, how does the activity change, negative = inhibition read?
A: -58.3% (inactive)

Q: With `CC(C)(C)N1CCC(c2ccccc2)(c2ccccc2)CC1` as the compound, how does the activity change, negative = inhibition read?
A: 14.2% (inactive)

Q: For `COc1cc2c(cc1OC)CN(CCc1ccc(NC(=O)c3cccc4c(=O)c5cccc(OC)c5[nH]c34)cc1)CC2`, which activity change, negative = inhibition is on record?
A: -79.7% (active)

Q: Which activity change, negative = inhibition does the source give for `CCCCCCCCCCCCCCCCCC(=O)OCC(O)CO` (centres undefined) here?
A: 5.64% (inactive)

Q: With `NS(=O)(=O)c1cc2c(cc1Cl)NC(C(Cl)Cl)NS2(=O)=O` (centres undefined) as the compound, how does the activity change, negative = inhibition read?
A: 13.1% (inactive) and 33% (inactive)

Q: For `C#CCC(Cc1cnc2nc(N)nc(N)c2n1)c1ccc(C(=O)N[C@@H](CCC(=O)O)C(=O)O)cc1` (some centres undefined), which activity change, negative = inhibition is on record?
A: -66.9% (inactive)

Q: For `CN1CCC(Nc2ncc3ncnc(Nc4ccc(F)c(Cl)c4)c3n2)CC1`, which activity change, negative = inhibition is on record?
A: 7.3% (inactive)

Q: Which activity change, negative = inhibition does the source give for `Cc1cc(-c2cc(OC(=O)c3ccccc3)ccc2Cl)cc2nnc(Nc3ccc(OCCN4CCCC4)cc3)nc12` here?
A: 7.81% (inactive)

Q: With `O=C(O)[C@H]1CN(CCCP(=O)(O)O)CCN1` as the compound, how does the activity change, negative = inhibition read?
A: 4.53% (inactive)

Q: With `C[C@@]12CCC3[C@@](CC[C@@H]4[C@](C)(C(=O)O)CCC[C@@]34C)(CC1=O)C2` (some centres undefined) as the compound, how does the activity change, negative = inhibition read?
A: 7.66% (inactive)
